Values without a mark were called inactive. No rule for the calls is given here.
Each compound was assayed against thrombin (human, UniProt P00734) (assay: primary screen, binary call; higher = more effect of the substance). Details: 200 µM.
Design: screenings were carried out in duplicate in one independent experiment
Description: Protease inhibitory assays were performed in transparent microtiter plates in a final volume of 200 µL with the use of chromogenic substrates. The reaction rates in the absence and in the presence of the inhibitor were measured; screenings were carried out in duplicate in one independent experiment and Ki values were determined in triplicate in two independent experiments.

SMILES | Thrombin
N#Cc1ccc2ncsc2c1 | 0
COc1ccccc1N1CCNCC1 | 0
Cn1nc(C(F)(F)F)cc1O | 0
Cc1nc(-c2ccccc2)cs1 | 0
Cc1cnc(C(F)(F)F)cn1 | 0
Oc1ccccc1N1CCCCC1 | 0
NC1CCc2ccccc21 (stereo not shown) | 0
c1ccc2oc(C3CCCNC3)nc2c1 (stereo not shown) | 0
O=C(O)c1cccc(Nc2ncccn2)c1 | 0
O=C1CCN(c2ccncc2)CC1 | 0
O=C(O)CC1CCC(=O)N1 (stereo not shown) | 0
O=C1NC(=O)/C(=C\c2cccs2)N1 | 0
CC(=O)c1sc(-c2ccc(O)cc2)nc1C | 1 (active)
O=C(CN1CCNCC1)c1ccccc1 | 0
Oc1ccc(C2CCNCC2)cc1 | 0
Nc1ccc(-c2ccccc2)cc1C(=O)O | 0
Cc1cc(C)c2c(=O)[nH]n(C)c2n1 | 0
O=c1[nH]c2c(s1)CCC2 | 0
O=C(Nc1ccccc1)C1CC1 | 0
O=C(O)C1CCN(c2ncccn2)CC1 | 1 (active)

SMILES | Thrombin
O=C1CCCc2occc21 | 0
Oc1ccc(-n2cncn2)cc1 | 0
CCc1ccc(NC2=NCCCS2)cc1 | 0
CCn1cnc2ccccc21 | 0
c1ccc2c(N3CCNCC3)ccnc2c1 | 0
COc1ccccc1C1CCNCC1 | 0
Clc1ccc2nnnn2n1 | 0
O=C(NC1CC1)c1ccccc1O | 0
O=C(CN1CCCC1)c1ccccc1Cl | 0
O=C(O)c1cnc(-c2ccccc2)s1 | 1 (active)
NC(c1ccccc1)c1ccccc1 | 0
Oc1nnc(-c2ccccc2)o1 | 0
O=C1CSC(Nc2ccc(F)cc2)=N1 | 0
O=c1ccc2c([nH]1)CCCC2 | 0
O=C(O)C1CCCN(C(=O)N2CCCC2)C1 (stereo not shown) | 0
FC1(F)CNCC(F)(F)O1 | 0
CN1CC(=O)NC1=O | 0
NCC1(c2ccccc2)CCOCC1 | 0
CS(=O)(=O)Nc1ccc(C(=O)O)cc1 | 0
N#CC1CCS(=O)(=O)C1 (stereo not shown) | 0

From paper PMC8159961, “Exploring protein hotspots by optimized fragment pharmacophores” (Nature Communications, 2021)
